# Experimental data as given in the supplement of paper PMC7156485.
# Where a name gives a salt, the structure may show the parent alone. Unmarked numbers belong to inactive results.
# Test system: HCC1569
# Experiment: H1.0 immunofluorescence intensity relative to DMSO (% of DMSO); higher = stronger H1.0 induction, active = 140 or more
# Conditions: concentration: 10 µM; 24 h
# Procedure, shortened: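 Cell number or H1.0 nuclear intensity appears as percent of the plate control, based on the median of replicates. Measurements came from HCC1569 and TDF cells exposed in triplicate to compounds at 10 µM for 24 h at 37 °C, then imaged in six fields per well at ×10. Positional effects were smoothed out of HCC1569 values.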
# 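Also: TDF is a line of transformed human dermal fibroblasts of mesenchymal origin.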
row,Structure (SMILES),H1.0 immunofluorescence intensity
1,Cl.NCCc1c[nH]c2ccccc12 [Tryptamine hydrochloride],97.2
2,CCC1(c2ccc(N)cc2)CCC(=O)NC1=O (racemic) [DL-Aminoglutethimide],109
3,CC(C)Oc1cccnc1N(C)C1CCN(Cc2ccc(I)cc2)CC1 [RBI-257 maleate],102
4,COc1ccccc1N1CCNCC1.Cl [1-(2-Methoxyphenyl)piperazine hydrochloride],98.8
5,CC(=O)OCC1=C(C(=O)[O-])N2C(=O)C(NC(=O)CCCC(N)C(=O)[O-])C2SC1.[Zn+2] (stereo unspecified) [Cephalosporin C zinc salt],90.8
6,O=C1C=C2C=CC3CC2(O1)C1CCCCN31 (stereo unspecified) [Securinine],99.9
7,CC12C(=O)OC(=O)C1(C)C1CCC2O1 (stereo unspecified) [Cantharidin],187 (active)
8,N#CC(C#N)=Cc1cc(O)c(O)c(O)c1 [Tyrphostin 25],113
9,NC(=NCCCC(N)C(=O)O)N[N+](=O)[O-] [NG-Nitro-L-arginine],90
10,Cc1ccc2c(c1)C1(CCN(CCc3nc(-c4ccccc4)oc3C)CC1)OC(=O)N2,123
11,"CCc1c(C(=O)OC)ncc2[nH]c3cc(OC)c(OC)cc3c12 [Methyl 6,7-dimethoxy-4-ethyl-beta-carboline-3-carboxylate]",130
12,Br.CC1NCCc2cc(O)c(O)cc21 (stereo unspecified),94.9
13,CC(C)(C)c1cc(C=C(C#N)C#N)cc(Br)c1O,99.8
14,CCN1CC2(C)CCC(OC)C34C2C(OC(C)=O)C2(OCOC25CC(OC)C2CC3(O)C5C2OC)C14 (stereo unspecified) [Deltaline],96.9
15,C=C(C)C1Cc2c(ccc3c2OC2COc4cc(OC)c(OC)cc4C2C3=O)O1 (stereo unspecified) [Rotenone],178 (active)
16,N[C@@](CF)(Cc1cnc[nH]1)C(=O)O [MK-453 hydrochloride],91.5
17,CCC(C(N)=O)N1CCCC1=O (stereo unspecified) [Levetiracetam],101
18,CCCN(CCC)C1CCc2c(F)ccc(O)c2C1.Cl (stereo not drawn) [S(-)-UH-301 hydrochloride],96.3
19,Cn1ncnc1COc1nn2c(-c3c(F)cccc3F)nnc2cc1C1CCC1,99.6
20,C=C1C(C)C2C(Cc3ccccc3)NC(=O)C23OC(=O)C=CC(O)CCCC(C)CC=CC3C1O (stereo unspecified) [Cytochalasin B],110
21,CC(=O)OC1CC2CCC3C(CCC4(C)C3CC([N+]3(C)CCCCC3)C4OC(C)=O)C2(C)CC1[N+]1(C)CCCCC1.[Br-].[Br-] (stereo unspecified) [Pancuronium.2Br],102
22,C=CCN1CCC23CCCCC2C1Cc1ccc(O)cc13.O=C(O)C(O)C(O)C(=O)O (stereo unspecified) [Levallorphan tartrate],100
23,Fc1cc(F)c2c(c1)C1C=CCC1C(c1cccnc1)N2 (stereo unspecified),169 (active)
24,CCC1(O)C(=O)OCc2c1cc1n(c2=O)Cc2cc3ccccc3nc2-1 [(S)-(+)-Camptothecin],114
25,Cl.Cl.NNCc1cccc(O)c1 [3-Hydroxybenzylhydrazine dihydrochloride],104
26,C=C1C2CC3(C1O)C1CC4C5(C)CCC(O)C4(C1N(CC)C5)C3CC2=O (stereo unspecified) [Songorine],91.7
